The nature of experiment [1]: small molecules captured by biotinylated probe aFSTL3 – biochemical, small-molecule microarray, fluorescence 635/667, stem cell growth factor project, primary screen (AID 1064).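 Note: measures binding of the biotinylated anti-FSTL3 antibody to printed compounds.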 The following applies: higher = more signal.
A short description of experiment [2]: binders from COS7 lysate, DM2A8 probe, primary screen, torsin A project, cell lysate, small-molecule microarray, fluorescence 635/667 (AID 1065). The following applies: higher = more signal, COS7 lysate expressing mutant human TOR1A.
Experiment [3] in a line: small molecules captured by biotinylated probe aFGF2 – biochemical, small-molecule microarray, fluorescence 635/667, stem cell growth factor project, primary screen (AID 1067).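 Note: measures binding of biotinylated aFGF2 protein to printed compounds on slides; z-score merges feature fluorescence and signal-to-noise across triplicate slides.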 The following applies: higher = more signal.
Experiment [4] in a line: small molecules captured by biotinylated probe aFGF10 – biochemical, small-molecule microarray, fluorescence 635/667, stem cell growth factor project, primary screen (AID 1071).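 Note: score merges 667 nm spot intensity and signal to noise from triplicate slides.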 The note with it: higher = more signal.
Experiment [5] deals with Neurogenic locus notch homolog protein 2 (Homo sapiens) (UniProt Q04721). The experiment in a line: small molecules binding Notch2 protein – biochemical, small-molecule microarray, 635 nm fluorescence, stem cell growth factors, primary screen (AID 1073). The following applies: higher = more signal.
Sequence of Neurogenic locus notch homolog protein 2 (Homo sapiens) (Q04721 whole entry, looked up, canonical isoform): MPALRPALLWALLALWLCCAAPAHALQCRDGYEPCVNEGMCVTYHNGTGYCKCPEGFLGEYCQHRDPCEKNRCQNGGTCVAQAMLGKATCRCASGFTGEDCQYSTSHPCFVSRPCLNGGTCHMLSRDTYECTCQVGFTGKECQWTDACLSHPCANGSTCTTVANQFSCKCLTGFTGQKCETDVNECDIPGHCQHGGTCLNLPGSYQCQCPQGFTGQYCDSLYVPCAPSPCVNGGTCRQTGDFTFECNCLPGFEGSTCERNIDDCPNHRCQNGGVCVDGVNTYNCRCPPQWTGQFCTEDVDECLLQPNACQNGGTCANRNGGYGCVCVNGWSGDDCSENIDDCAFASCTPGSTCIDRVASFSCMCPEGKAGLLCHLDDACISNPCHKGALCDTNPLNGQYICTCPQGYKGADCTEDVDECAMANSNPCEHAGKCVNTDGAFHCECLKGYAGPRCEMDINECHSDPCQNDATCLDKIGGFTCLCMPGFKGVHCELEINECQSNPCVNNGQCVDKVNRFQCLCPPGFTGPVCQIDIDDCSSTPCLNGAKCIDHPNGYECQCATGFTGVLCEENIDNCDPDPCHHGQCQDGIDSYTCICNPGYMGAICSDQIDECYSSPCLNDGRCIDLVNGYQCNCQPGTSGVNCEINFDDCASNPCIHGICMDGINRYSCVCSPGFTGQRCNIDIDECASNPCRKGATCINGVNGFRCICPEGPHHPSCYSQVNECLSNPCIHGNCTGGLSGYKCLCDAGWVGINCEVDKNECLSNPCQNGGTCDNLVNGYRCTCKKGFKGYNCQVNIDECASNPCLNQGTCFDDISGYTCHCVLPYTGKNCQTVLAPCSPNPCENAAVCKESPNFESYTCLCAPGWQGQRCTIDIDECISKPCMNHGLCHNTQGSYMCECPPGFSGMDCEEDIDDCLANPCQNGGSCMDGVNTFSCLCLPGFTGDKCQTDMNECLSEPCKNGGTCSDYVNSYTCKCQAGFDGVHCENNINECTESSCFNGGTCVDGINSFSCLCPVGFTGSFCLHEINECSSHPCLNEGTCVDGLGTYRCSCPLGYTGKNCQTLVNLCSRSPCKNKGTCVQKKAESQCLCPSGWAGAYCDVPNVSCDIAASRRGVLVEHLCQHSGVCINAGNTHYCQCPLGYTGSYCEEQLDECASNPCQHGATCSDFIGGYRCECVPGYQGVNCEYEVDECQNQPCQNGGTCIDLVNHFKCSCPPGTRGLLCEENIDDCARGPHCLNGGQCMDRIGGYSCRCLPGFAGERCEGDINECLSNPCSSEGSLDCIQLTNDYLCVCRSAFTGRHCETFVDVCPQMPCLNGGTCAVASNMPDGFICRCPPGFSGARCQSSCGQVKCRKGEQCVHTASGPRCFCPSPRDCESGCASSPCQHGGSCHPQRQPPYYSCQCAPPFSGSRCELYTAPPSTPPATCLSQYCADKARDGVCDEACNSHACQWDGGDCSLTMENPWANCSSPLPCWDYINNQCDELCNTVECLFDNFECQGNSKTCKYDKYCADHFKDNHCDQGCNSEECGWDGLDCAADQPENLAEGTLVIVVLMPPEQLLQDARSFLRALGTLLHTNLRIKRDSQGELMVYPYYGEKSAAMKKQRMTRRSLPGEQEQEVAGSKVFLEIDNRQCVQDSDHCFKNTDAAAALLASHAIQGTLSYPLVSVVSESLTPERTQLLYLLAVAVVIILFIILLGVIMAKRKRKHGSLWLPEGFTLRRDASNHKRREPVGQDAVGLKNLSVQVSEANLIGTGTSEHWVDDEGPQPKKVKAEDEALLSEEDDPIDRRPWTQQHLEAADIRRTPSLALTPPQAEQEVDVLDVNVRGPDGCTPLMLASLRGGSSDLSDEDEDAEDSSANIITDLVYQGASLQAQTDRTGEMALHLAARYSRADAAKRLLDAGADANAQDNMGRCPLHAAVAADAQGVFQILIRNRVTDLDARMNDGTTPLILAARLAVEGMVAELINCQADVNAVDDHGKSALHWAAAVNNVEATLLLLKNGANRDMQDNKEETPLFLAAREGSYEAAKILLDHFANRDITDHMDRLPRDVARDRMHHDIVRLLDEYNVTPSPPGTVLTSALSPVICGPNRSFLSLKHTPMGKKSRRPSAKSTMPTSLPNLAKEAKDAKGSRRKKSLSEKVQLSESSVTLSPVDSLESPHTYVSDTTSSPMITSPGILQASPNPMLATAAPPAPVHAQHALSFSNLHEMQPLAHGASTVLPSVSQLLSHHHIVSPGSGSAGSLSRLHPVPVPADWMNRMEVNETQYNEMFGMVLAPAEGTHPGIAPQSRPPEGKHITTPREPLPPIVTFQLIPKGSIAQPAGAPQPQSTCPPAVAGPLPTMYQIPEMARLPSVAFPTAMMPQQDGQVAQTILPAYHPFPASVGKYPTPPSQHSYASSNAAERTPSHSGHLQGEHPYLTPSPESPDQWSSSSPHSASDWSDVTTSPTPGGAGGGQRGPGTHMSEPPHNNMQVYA
Experiment [6] deals with Pro-neuregulin-1, membrane-bound isoform (Homo sapiens) (UniProt Q02297). The experiment in a line: small molecules binding neuregulin-1 protein – biochemical, small-molecule microarray, fluorescence 635/667, psychiatric disease protein project, primary screen (AID 1075).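 Note: score combines 667 nm spot fluorescence with signal to noise.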 The note with it: NRG1 binding, 635 nm fluorescence, higher = more signal.
Sequence of Pro-neuregulin-1, membrane-bound isoform (Homo sapiens) (Q02297 whole entry, looked up, the tested form may be a part, canonical isoform): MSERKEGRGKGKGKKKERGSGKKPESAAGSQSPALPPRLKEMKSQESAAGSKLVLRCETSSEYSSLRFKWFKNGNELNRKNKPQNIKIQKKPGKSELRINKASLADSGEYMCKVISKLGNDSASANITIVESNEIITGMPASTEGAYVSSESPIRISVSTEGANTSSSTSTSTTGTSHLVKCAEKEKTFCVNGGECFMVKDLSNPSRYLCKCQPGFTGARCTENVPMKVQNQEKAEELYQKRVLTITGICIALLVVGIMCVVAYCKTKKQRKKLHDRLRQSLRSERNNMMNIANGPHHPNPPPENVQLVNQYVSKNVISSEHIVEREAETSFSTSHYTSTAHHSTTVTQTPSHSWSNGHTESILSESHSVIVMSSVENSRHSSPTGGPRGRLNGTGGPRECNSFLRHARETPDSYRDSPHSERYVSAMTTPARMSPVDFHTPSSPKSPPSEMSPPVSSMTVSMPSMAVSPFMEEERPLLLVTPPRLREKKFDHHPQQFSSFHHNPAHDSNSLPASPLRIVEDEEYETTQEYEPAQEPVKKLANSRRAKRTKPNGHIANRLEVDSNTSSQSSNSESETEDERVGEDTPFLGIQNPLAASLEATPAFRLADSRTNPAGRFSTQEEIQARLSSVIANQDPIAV
Experiment [7] concerns Neuregulin-1 EGF-like domain. The experiment in a line: small molecules binding NRG1 EGF domain – biochemical, small-molecule microarray, 635 nm fluorescence, primary screen (AID 1081).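 Note: binding of the protein to compounds printed on small-molecule microarray slides.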 The note with it: higher = more signal.
Experiment [8] in a line: FRG1 expression reporter modulators in myotubes – cell-based, C2C12 myotubes, firefly/Renilla luciferase, luminescence, FRG1 inhibition for FSHD, primary screen (AID 1084). The following applies: FRG1 promoter luciferase, higher = more signal, called active from +8 up or from −8 down.
The nature of experiment [9]: small molecules captured by biotinylated probe aFST – biochemical, small-molecule microarray, fluorescence 635/667, stem cell growth factor project, primary screen (AID 1086).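 Note: score merges 667 nm fluorescence with signal-to-noise of each printed compound spot.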 The note with it: higher = more signal.
Experiment [10] is described as follows: binders of probe aHhip on microarray, primary screen, stem cell growth factor project, biochemical, small-molecule microarray, fluorescence 635/667 (AID 1087).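 Note: score merges spot fluorescence at 667nm with spot signal to noise ratio.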 The following applies: higher = more signal.
Experiment [11] relates to PRMT1 (protein arginine N-methyltransferase 1). Nature of the experiment: small molecules binding arginine methyltransferase PRMT1 – biochemical, small-molecule microarray, 635 nm fluorescence, primary screen (AID 1088).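 Note: binding of Prmt1 protein to compounds spotted on small-molecule microarray slides.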 The following applies: higher = more signal.
A short description of experiment [12]: growth effects on S. cerevisiae YJM789 – YJM789 clinical isolate, OD600, 24 h, basal, primary screen (AID 1089).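 Note: growth of clinical yeast isolate S. cerevisiae YJM 789 seeded 1000 cells per well; test concentration not given here.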 The following applies: higher = more signal, called active from +8 up or from −8 down.
Experiment [13] is described as follows: S. pombe growth modifiers, basal conditions – strain 972, OD600, 24 h, no modulator, primary screen (AID 1090).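 Note: basal condition with compound alone and no growth modifier present; test concentration not given here.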 The following applies: S. pombe 972 growth, higher = more signal, called active from +8 up or from −8 down.
A short description of experiment [14]: budding yeast growth modifiers under rapamycin – strain BY4716, OD600, 96 h, primary screen (AID 1091). Note: test concentration not given here. The following applies: S. cerevisiae BY4716 + rapamycin, higher = more signal, called active from +8 up or from −8 down.
For experiment [15], the target named is Torsin-1A-interacting protein 2 (Homo sapiens) (UniProt Q8NFQ8). Nature of the experiment: small molecules binding lysate-expressed LULL1 – cell lysate, human LULL1 lysate, 635/667 nm fluorescence, primary screen (AID 1092).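 Note: probe is lysate of COS7 cells overexpressing human LULL1; score merges per-feature 667 nm fluorescence with signal-to-noise.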 The following applies: small-molecule microarray, hLULL1 lysate binding, 635 nm fluorescence; higher = more signal.
Sequence of Torsin-1A-interacting protein 2 (Homo sapiens) (Q8NFQ8 whole entry, looked up): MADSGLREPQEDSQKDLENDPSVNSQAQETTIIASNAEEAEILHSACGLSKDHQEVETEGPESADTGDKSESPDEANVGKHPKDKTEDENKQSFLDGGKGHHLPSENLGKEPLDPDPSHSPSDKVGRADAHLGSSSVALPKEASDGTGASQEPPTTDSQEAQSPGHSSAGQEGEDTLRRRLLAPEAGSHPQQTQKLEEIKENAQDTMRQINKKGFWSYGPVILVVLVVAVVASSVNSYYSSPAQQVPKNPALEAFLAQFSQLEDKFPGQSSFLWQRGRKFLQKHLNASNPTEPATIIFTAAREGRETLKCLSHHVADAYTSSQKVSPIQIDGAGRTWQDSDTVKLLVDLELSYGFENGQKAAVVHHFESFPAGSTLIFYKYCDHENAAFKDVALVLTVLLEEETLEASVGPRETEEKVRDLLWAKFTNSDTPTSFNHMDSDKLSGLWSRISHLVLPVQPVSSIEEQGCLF
A short description of experiment [16]: optical density change of DRC41 E. coli – strain DRC41, OD650, 24 h, E. coli filamentation project, primary screen (AID 1093).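 Note: MC1000 strain lacking acrAB efflux and sulA so SOS filamentation is blocked; test concentration not given here.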 The note with it: E. coli DRC41 growth, higher = more signal, called active from +8 up or from −8 down.
A short description of experiment [17]: probe aLefty2 binding to arrayed compounds – biochemical, biotinylated probe, 635/667 nm fluorescence, primary screen (AID 1094).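 Note: score merges spot fluorescence near 667 nm with spot signal-to-noise ratio.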 The note with it: small-molecule microarray, higher = more signal.
Experiment [18] has as its system Noggin (protein binding on small-molecule microarray). Nature of the experiment: small molecules binding Noggin protein – biochemical, 635/667 nm fluorescence, primary screen (AID 1095).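 Note: score merges 667 nm feature fluorescence with signal to noise over triplicate slides.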 The note with it: 635 nm fluorescence, higher = more signal.
Experiment [19] concerns the target Neurogenic locus notch homolog protein 3 (Homo sapiens) (UniProt Q9UM47). Nature of the experiment: small molecules binding NOTCH3 protein – biochemical, 635/667 nm fluorescence, primary screen (AID 1096). The following applies: small-molecule microarray, 635 nm fluorescence, higher = more signal.
The nature of experiment [20]: probe aEGFR binding to arrayed compounds – biochemical, biotinylated probe, 635/667 nm fluorescence, primary screen (AID 1097).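 Note: probe is a biotinylated anti-EGFR antibody binding compounds printed on slides; score combines fluorescence near 667 nm and signal to noise of each spot.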 The note with it: small-molecule microarray, higher = more signal.

Activity calls are given as the source filed them.

Regarding `C=C(/C(=C/C[C@H](OC(C)=O)c1cccc(OCCO)c1)c1cc(C(=O)OC)ccc1OC)C(C)C`, the composite z-score in experiment [1] is 0.037; in experiment [2], 0.0106; in experiment [3], -0.128; in [4] it was 0.437; in experiment [5] it was -1.02; in experiment [6], 1.04. Besides, the composite z-score in [7] was 0.274; in experiment [9], -0.24; in experiment [10] it was 0.0623; in experiment [11], 0.359; in [15], 0.41; in experiment [17] it was -0.189. Also, the composite z-score is -0.0168 in experiment [18], -0.609 in [19] and -0.191 in [20]. Besides, the z-score in [8] is -0.698 (inactive); in [12] it was 0.0359 (inactive); in [13], -1.37 (inactive); in experiment [14], -0.954 (inactive); in [16], 1.73 (inactive).

`C=C(COC)C(=O)CC[C@@H](OC(=O)c1ccccc1-c1ccccc1C(=O)O)c1cccc(OCCO)c1`: the composite z-score in experiment [1] was -0.124; in experiment [2] it was 0.098; in experiment [3], -0.14; in experiment [4], 0.457; in experiment [5] it was -0.66; in [6], 0.691. Moreover, the composite z-score was 0.137 in [7]; -0.0665 in experiment [9]; -0.0645 in experiment [10]; 0.437 in experiment [11]; 0.132 in [15]; -0.183 in [17]. In addition, the composite z-score in experiment [18] was 0.518; in experiment [19], -0.338; in experiment [20], -0.173. Also, the z-score in [8] was 0.658 (inactive); in experiment [12] it was 0.586 (inactive); in experiment [13], -1.51 (inactive); in experiment [14] it was -0.409 (inactive); in experiment [16] it was 0.826 (inactive).

For `COc1ccc([Si](C)(C)[C@H]2[C@H](CCO)O[C@@]3(C(=O)N(Cc4ccc(N5C(=O)c6cccc7cccc5c67)cc4)c4ccccc43)[C@@H]2C)cc1`, the composite z-score in [1] is 0.633; in [2] it was -0.213; in experiment [3], -0.0692; in experiment [4], -0.397; in experiment [5], -0.831; in experiment [6], 1.1. Moreover, the composite z-score in experiment [7] was 0.657; in experiment [9] it was 0.025; in experiment [10], -0.261; in experiment [11], 0.126; in experiment [15], 0.589; in [17], -0.169. For the same compound, the composite z-score in [18] is -0.688; in experiment [19], -0.601; in [20], -0.272. The z-score was -4.45 (inactive) in experiment [8]; 0.341 (inactive) in experiment [12]; 0.472 (inactive) in experiment [13]; 26 (active) in [14]; 2.02 (inactive) in experiment [16].

Values taken from PubChem BioAssay.
